# Bioassay records: PubChem BioAssay, Broad Institute
# aSyn 5UTR act: Activators working through SNCA 5'UTR binding (MLPCN); alpha-synuclein 5'UTR reporter, activators screen; AID 1814; activity score, % (tested at 7.5 µM), hits read low; hit rate 7.1% among 300,000; in the data active means activity score below about -60%
# * marks the source's active call; other numbers are inactive results. A selection follows.
SMILES,aSyn 5UTR act
CCOc1ccc(Nc2c3ccccc3nc3ccccc23)cc1,-94.3*
Cc1nnc(NC(=O)c2ccc(Br)cc2)s1,-96.2*
O=C(Nc1ccc(F)cc1)c1c(Cl)nc2ccccn12,-111.5*
O=C(/C=C/c1ccc2c(c1)OCO2)c1ccc(F)cc1,-89.5*
CCOC(=O)C1CCN(C(=O)c2cc3c(ccc4ccccc43)o2)CC1,-115.2*
COc1ccc(OCc2cc(C(=O)N3CCN(C4CCCC4)CC3)no2)c(Cl)c1,-79.9*
S=c1[nH]nc(-c2ccc(Cl)cc2Cl)n1-c1ccccc1,-198.9*
O=C(Cc1cccs1)N/N=C/C(Cl)=C/c1ccccc1,-192.5*
COc1ccc(C2C=C(C)Nc3ncnn32)cc1 (centres undefined),-153.8*
CCCC(=O)NC(c1ccccc1Cl)c1ccc2cccnc2c1O (centres undefined),68.3
O=C(Nc1cc(Cl)cc(Cl)c1)c1cccc(OC(F)F)c1,-97.7*
COc1ccc(NC(=O)NC(=O)c2ccccc2)cc1,-221.1*
COc1ccc(-n2c(C)cc(/C=C3\SC(=S)NC3=O)c2C)cc1,-152.5*
CCOc1ccc(-n2c(SCC(=O)Nc3nccs3)nc3c(c2=O)SCC3)cc1,57.3
CC(=O)c1ccc(OCc2cc(C(=O)N3CCC(Oc4ccccc4C)CC3)no2)cc1,-182.5*
Cc1nnsc1SCCNC(=O)Nc1ccc(Cl)cc1,-97.8*
Cc1onc(-c2ccccc2Cl)c1C(=O)N1CCN(c2cccc(Cl)c2)CC1,67.3
C[C@@H](CO)NC(=O)c1ccc2c3n(nc2c1)-c1ccc(Cl)cc1CO3,-192.2*
O=C(c1cccs1)N(C(=O)c1cccs1)c1ccc(Br)cn1,-144.3*
Cc1ccc(Nc2nc(-c3ccncc3)cs2)cc1,-331.1*
O=C(CCl)Nc1ccc2c(c1)OCO2,-89.6*
COc1cc2c(cc1OC)C(C)N(C(=O)c1cc(C)on1)CC2 (centres undefined),97.1
CC(C)(C)c1ccc(NC(=O)c2ccc(=O)[nH]n2)cc1,-101.9*
O=[N+]([O-])c1ccccc1CSc1nnc2ccccn12,-121.2*
Cc1ccccc1N(CC(=O)NC1CCCC1)C(=O)c1csnn1,-146.0*
SMILES,aSyn 5UTR act
O=C(NNC(=O)C1CC2CCC1C2)c1sc2ccccc2c1Cl (centres undefined),-112.5*
CC(C)(C)n1ncc2c(=O)n(CC(=O)NCc3ccccc3Cl)cnc21,-90.2*
O=C(NCCSC1CCCCC1)c1ccccc1,-66.9*
N#C/C(=N\Nc1ccc([N+](=O)[O-])cc1)C(=N)N1CCOCC1,-108.8*
O=C(Nc1ccccc1)C(=O)Nc1ccc2c(c1)N(C(=O)C1CC1)CCC2,-121.0*
Cc1cccc(NC(=O)c2ccccn2)c1C,-111.8*
Cc1ccc2nc(NC(=O)c3ccccn3)sc2c1,111.4
C=CC(=O)N=c1sc2ccccc2n1-c1ccccc1,69.7
COc1ccc(C(=O)N/C(N)=N/c2nc3ccccc3o2)cc1,-215.9*
CCOC(=O)c1ccc(NCc2ccc(N(C)C)cc2)cc1,-87.0*
CCN(CC)CCCNC(=O)c1cc2c(=O)n(CC)c3ccccc3c2s1,-107.5*
O=C(Nc1nc(=O)c2ccccc2s1)c1ccc(Cl)cc1,-140.3*
CCc1ccc(NC(=O)c2cc(CC(C)C)on2)cc1,-120.5*
Cc1cccc(OCCCn2c(CO)nc3ccccc32)c1,-84.4*
Cc1ccc(CN2C(=O)/C(=C\c3ccc(C(=O)NCc4cccnc4)cc3)Oc3ccccc32)cc1,101.5
CCN(CC)CCNc1ccnc2cc(Cl)ccc12,-61.7*
O=C(O)CC1=C(Nc2ccccc2)C(=O)N(c2ccccc2)C1c1ccc(F)cc1 (centres undefined),-82.8*
O=C(/C=C/c1ccc2c(c1)OCO2)c1ccc[nH]1,-278.9*
Cc1ccc(NC(=O)Nc2ccon2)cc1,-101.6*
Cc1cc(NC(=O)CSc2nc(C3CC3)nc3sc4c(c23)CCC(C)C4)no1 (centres undefined),-69.5*
Cc1nnc(NC(=O)c2cccc(Br)c2)s1,-95.9*
COc1ccccc1-c1cc(C(=O)Nc2ccccc2SC)no1,-95.5*
CC1(C)NC(=O)N(CCCOc2ccc(Br)cc2Cl)C1=O,-148.1*
N#C/C(=C(\O)c1ccco1)c1ccccn1,-91.4*
Fc1ccc(CNc2ccccn2)cc1,-77.7*
SMILES,aSyn 5UTR act
CN(C)/C=C/C(=O)c1ccc(Cl)c([N+](=O)[O-])c1,-73.2*
CC1CCN(Cc2c(C(=O)N/N=C/c3ccc(C(C)(C)C)cc3)nnn2-c2nonc2N)CC1,64.0
Cc1ccc(-c2cc(-c3ccc(F)cc3)n[nH]2)c(O)c1,-86.2*
O=C(NNc1nc(-c2ccc(Cl)cc2)cs1)c1ccco1,-72.6*
CC(C)OC(=O)/C(C#N)=C/c1c[nH]c2ccccc12,-79.9*
COc1ccc(NC(=S)Nc2ccccn2)c(OC)c1,-152.7*
COc1cccc(NC(=O)Nc2cc(C)ccc2F)c1,-73.3*
CCCOc1ccc(C(=O)C(CN2CCOCC2)c2ccccc2)cc1 (centres undefined),-119.6*
COc1ccc(C(=O)Nc2nc(-c3cccs3)c(NC(C)=O)s2)cc1,-83.4*
Cc1cc(C)c2c(c1)C(=O)/C(=C/c1ccc(C(=O)O)cc1)CC2,-78.5*
O=C(Nc1ccccc1Cl)c1ccccc1,-86.8*
CC(C)C(=O)Nc1ccc(C(=O)Nc2nnc(C(C)C)s2)cc1,-107.4*
O=c1[nH]c2ccccc2cc1-c1nnn(-c2ccc(F)cc2)n1,-102.8*
O=C(/C=C/c1ccccc1Cl)Nc1cccnc1,-150.4*
CCOC(=O)Nc1nc(-c2ccc(Cl)cc2Cl)cs1,-97.1*
CCOc1cc(/C=N/O)ccc1OCc1ccc(C)cc1,-68.0*
CCOC(=O)N1CCN(C(=O)CSCC(=O)Nc2nc(-c3ccc(Cl)s3)cs2)CC1,-85.3*
Cc1ccc(C)c(NC(=S)c2nc3ccccc3s2)c1,-258.2*
Cc1cc(SCC(=O)N/N=C/c2ccc(O)c(O)c2O)c(C)cc1Br,67.5
CCN(CC)c1ccc(NC(=S)NC(=O)c2ccco2)cc1,-213.8*
COC(=O)c1sc(NC(=O)/C=C/c2ccc(C)o2)nc1C,-65.4*
CC(=O)N1CCc2cc(N=NC3=C(O)CCCC3=O)ccc21,-100.2*
Clc1cccc(/C=N/Nc2nc(Cl)nc3ccccc23)c1,-171.6*
O=C(/C=C/c1ccc(Cl)c(Cl)c1)Nc1cccnc1,-101.5*
Cc1cccc(Oc2nc(-c3ccccn3)nc3ccccc23)c1,-111.5*
C/C(=N\NC(=O)CN1CCCCC1)c1cccc([N+](=O)[O-])c1,-93.1*
O=C(Nc1nnc(-c2ccc(F)cc2)s1)c1ccco1,-120.7*
O=C(COC(=O)/C=C/c1ccccc1Cl)NCCNC(=O)COC(=O)/C=C/c1ccccc1Cl,-63.0*
CCOC(=O)c1c(C)[nH]c(N=Nc2ccccc2Cl)c1C,-119.0*
